{
  "source": "PubChem BioAssay AID588346",
  "about": "(National Center for Advancing Translational Sciences (NCATS), 2011)",
  "assay": "qHTS Assay for Inhibitors of Histone Lysine Methyltransferase G9a: Hit Confirmation in b-rIgG Counterscreen",
  "details": "AlphaScreen b-rIgG bead counterscreen, signal interference; series mostly up to 55.7 µM",
  "procedure,_shortened": "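No enzyme or histone peptide present: biotinylated rabbit IgG (1 nM final) preincubated 15 min at room temperature with compounds, then bound by streptavidin donor and anti-rIgG acceptor AlphaScreen beads (20 ug/mL each); read after 15 min dark incubation.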",
  "note": "Results filed as inconclusive are left out. Entries that show only a call come without a potency. Calls of active or inactive are those of the source. The call rests on the fitted dose curve; in most records, active means well fitted curve in the direction sought with a large enough effect; inconclusive means small, poorly fitted or top-dose-only effect, or another doubt; inactive means no such curve, though single readings can be large or run the other way.",
  "data": [
    {"molecule": "COc1ccc2c(C)cc(SCC(=O)N(C)C3CCS(=O)(=O)C3)nc2c1", "note": "(configuration not stated)", "values": [
      {"measurement": "Potency", "value": "inactive"}
    ]},
    {"molecule": "CCC(=O)N1CCN(c2ccc(NC(=O)c3ccc([N+](=O)[O-])o3)cc2Cl)CC1", "values": [
      {"measurement": "Potency", "value": "inactive"}
    ]}
  ]
}
